The source made the active and inactive calls. How the source made its calls: active means hit-call score of the fitted dose curve at least 0.9, where 1 is the maximum; inactive means score below 0.9.
How the values were obtained:
[1] = ATG_GLI_CIS: Attagene CIS-FACTORIAL HepG2 Assay for human Zinc Finger Protein GLI1 (AID 2282945); details: HepG2, Attagene cis-factorial reporter mRNA, GLI element; actives raise or lower the signal
Procedure, shortened: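 Transiently transfected HepG2 cells report endogenous transcription factor activity via cis-element-driven reporter units. After 24 h compound exposure, reporter mRNA was measured by RT-PCR with capillary electrophoresis; bidirectional fitting against DMSO baseline.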

[2] = ATG_GRE_CIS: Attagene CIS-FACTORIAL HepG2 Assay for human Glucocorticoid Response Elements (GRE) (AID 2282947); details: HepG2 GRE cis-reporter, Attagene multiplex mRNA; actives raise or lower the signal
Procedure, shortened: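 Read-out: fluorescent reporter-transcript fragments separated by capillary electrophoresis after RT-PCR. Transiently transfected HepG2 cells carrying cis-element-driven reporter units were dosed for 24 h; gain or loss of signal fitted against DMSO control.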

[3] = ATG_ISRE_CIS: Attagene CIS-FACTORIAL HepG2 Assay for human Interferon Regulatory Factor 1 (IRF1) binding to an Interferon-Stimulated Response Element (ISRE) (AID 2282948); details: HepG2 ISRE cis-reporter (Attagene), mRNA transcription readout; actives raise or lower the signal
Procedure, shortened: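 Uses HepG2 liver cells transfected with cis-regulated reporters and measures mRNA 24 h post-dosing through RT-PCR, primer-extension labelling and capillary electrophoresis, with DMSO as negative control.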

[4] = ATG_M_32_CIS: Attagene CIS-FACTORIAL HepG2 Assay for M32 Transcription Factor (Internal Marker) (AID 2282949); details: HepG2 Attagene cis-factorial M32 reporter, mRNA; actives raise or lower the signal;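 further: background control marker of the multiplexed CIS panel rather than a real target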
Procedure, shortened: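 Transient MRTU transfection of HepG2; 24 h compound treatment; TriZol RNA, oligo(dT) RT, reporter PCR, 6-FAM primer extension, HpaI cut, CE. Gain/loss of signal vs DMSO.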

[5] = ATG_M_06_CIS: Attagene CIS-FACTORIAL HepG2 Assay for M06 Transcription Factor (Internal Marker) (AID 2282950); details: HepG2 Attagene CIS-FACTORIAL M06 internal marker reporter; actives raise or lower the signal
Procedure, shortened: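 Steps: transfect HepG2 with multiplexed cis-element reporter constructs; dose chemical 24 h; extract RNA with DNase treatment; reverse-transcribe, PCR-amplify, 6-FAM label, HpaI digest; separate fragments by capillary electrophoresis. Activity fitted both directions versus DMSO.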

[6] = molecular target: Hypoxia-inducible factor 1-alpha (Homo sapiens) (UniProt Q16665); test: ATG_HIF1a_CIS: Attagene CIS-FACTORIAL HepG2 Assay for human Hypoxia Inducible Factor 1 (HIF1A) (AID 2282951); details: HepG2 Attagene cis-factorial HIF1a reporter transcription; actives raise or lower the signal
Chain of Hypoxia-inducible factor 1-alpha (Homo sapiens) (Q16665 whole entry, looked up, the tested form may be a part): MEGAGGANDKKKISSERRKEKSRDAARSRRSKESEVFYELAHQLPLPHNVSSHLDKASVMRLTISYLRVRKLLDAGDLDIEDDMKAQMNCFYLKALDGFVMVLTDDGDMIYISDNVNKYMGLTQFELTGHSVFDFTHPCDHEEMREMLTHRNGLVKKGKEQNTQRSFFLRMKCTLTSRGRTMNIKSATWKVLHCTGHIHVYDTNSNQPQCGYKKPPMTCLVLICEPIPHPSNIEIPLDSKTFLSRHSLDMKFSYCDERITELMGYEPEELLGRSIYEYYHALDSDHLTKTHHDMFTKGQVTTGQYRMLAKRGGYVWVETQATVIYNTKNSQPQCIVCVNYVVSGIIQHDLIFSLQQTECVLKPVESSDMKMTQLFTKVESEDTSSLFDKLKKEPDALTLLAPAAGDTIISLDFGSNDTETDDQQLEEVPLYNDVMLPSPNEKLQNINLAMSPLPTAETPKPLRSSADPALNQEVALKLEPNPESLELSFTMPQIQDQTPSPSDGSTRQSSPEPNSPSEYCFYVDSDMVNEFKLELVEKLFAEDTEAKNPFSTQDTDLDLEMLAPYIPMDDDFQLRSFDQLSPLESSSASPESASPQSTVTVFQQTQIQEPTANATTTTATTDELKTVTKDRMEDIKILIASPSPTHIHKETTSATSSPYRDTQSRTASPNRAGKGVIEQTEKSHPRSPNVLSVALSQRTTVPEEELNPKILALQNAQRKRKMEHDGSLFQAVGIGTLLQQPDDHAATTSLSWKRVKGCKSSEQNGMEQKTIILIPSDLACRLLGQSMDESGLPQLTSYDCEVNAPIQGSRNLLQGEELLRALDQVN
Procedure, shortened: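 Transient MRTU transfection of human HepG2 liver cells, 24 h compound treatment, then total RNA isolation, oligo(dT) reverse transcription, PCR amplification, fluorescent labelling and capillary electrophoresis of reporter fragments. Gain or loss relative to DMSO.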

[7] = molecular target: Hepatocyte nuclear factor 6 (Homo sapiens) (UniProt Q9UBC0); test: ATG_HNF6_CIS: Attagene CIS-FACTORIAL HepG2 Assay for human Hepatocyte Nuclear Factor 6 (HNF6) (AID 2282952); details: HepG2 Attagene cis-factorial HNF6 reporter transcription; actives raise or lower the signal
Chain of Hepatocyte nuclear factor 6 (Homo sapiens) (Q9UBC0 whole entry, looked up): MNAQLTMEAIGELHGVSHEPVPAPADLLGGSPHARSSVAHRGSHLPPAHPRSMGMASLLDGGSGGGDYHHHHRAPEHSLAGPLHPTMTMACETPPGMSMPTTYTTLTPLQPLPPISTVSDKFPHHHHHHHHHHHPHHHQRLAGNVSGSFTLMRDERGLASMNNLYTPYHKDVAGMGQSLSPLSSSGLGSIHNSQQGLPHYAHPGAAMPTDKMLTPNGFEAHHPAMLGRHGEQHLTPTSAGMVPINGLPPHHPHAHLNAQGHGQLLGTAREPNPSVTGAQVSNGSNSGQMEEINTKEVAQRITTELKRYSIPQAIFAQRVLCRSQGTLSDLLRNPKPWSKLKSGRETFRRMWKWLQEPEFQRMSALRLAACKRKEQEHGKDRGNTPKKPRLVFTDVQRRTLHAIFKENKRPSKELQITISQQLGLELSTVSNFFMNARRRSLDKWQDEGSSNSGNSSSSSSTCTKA
Procedure, shortened: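 Activity values derive from bidirectional fitting against DMSO of reporter mRNA levels, measured by capillary electrophoresis of labelled RT-PCR products from HepG2 cells exposed 24 h.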

[8] = molecular target: Heat shock factor protein 1 (Homo sapiens) (UniProt Q00613); test: ATG_HSE_CIS: Attagene CIS-FACTORIAL HepG2 Assay for human Heat Shock Transcription Factor 1 (HSE) (AID 2282953); details: HepG2 HSE cis-reporter, Attagene RNA transcription; actives raise or lower the signal
Chain of Heat shock factor protein 1 (Homo sapiens) (Q00613 whole entry, looked up, the tested form may be a part): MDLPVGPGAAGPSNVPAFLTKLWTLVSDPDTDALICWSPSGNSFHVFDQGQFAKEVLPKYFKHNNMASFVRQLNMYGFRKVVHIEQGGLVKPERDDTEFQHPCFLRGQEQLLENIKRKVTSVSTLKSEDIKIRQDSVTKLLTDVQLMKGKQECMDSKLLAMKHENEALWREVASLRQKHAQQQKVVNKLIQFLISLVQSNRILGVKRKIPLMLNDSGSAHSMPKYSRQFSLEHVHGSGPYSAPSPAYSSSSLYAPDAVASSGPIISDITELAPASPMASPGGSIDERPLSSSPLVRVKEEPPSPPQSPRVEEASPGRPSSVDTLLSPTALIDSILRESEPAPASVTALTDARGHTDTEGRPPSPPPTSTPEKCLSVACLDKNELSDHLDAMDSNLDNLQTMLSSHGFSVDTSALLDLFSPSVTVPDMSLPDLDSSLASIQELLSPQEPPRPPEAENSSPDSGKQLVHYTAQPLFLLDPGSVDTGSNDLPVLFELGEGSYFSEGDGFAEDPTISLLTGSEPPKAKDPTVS
Procedure, shortened: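 Cells were transfected with cis-element-driven reporter constructs, dosed for 24 h, then total RNA was reverse-transcribed and reporter cDNA amplified, FAM-labelled and digested with HpaI. Fragments were resolved by capillary electrophoresis; gain or loss was fitted against DMSO.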

[9] = ATG_MRE_CIS: Attagene CIS-FACTORIAL HepG2 Assay for human Metal Responsive Element (MRE) (AID 2282954); details: HepG2 MRE cis-reporter transcription, Attagene multiplex; actives raise or lower the signal
Procedure, shortened: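 RT-PCR/capillary electrophoresis readout of reporter mRNA, 24 h post-dosing, in HepG2 cells transfected with multiplexed cis-regulated reporter constructs. Gain or loss of signal fitted bidirectionally against DMSO baseline.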

[10] = molecular target: Paired box protein Pax-6 (Homo sapiens) (UniProt P26367); test: ATG_Pax6_CIS: Attagene CIS-FACTORIAL HepG2 Assay for human Paired Box 6 (PAX6) (AID 2282956); details: HepG2 CIS-FACTORIAL PAX6 reporter transcription, RNA readout; actives raise or lower the signal
Chain of Paired box protein Pax-6 (Homo sapiens) (P26367 whole entry, looked up): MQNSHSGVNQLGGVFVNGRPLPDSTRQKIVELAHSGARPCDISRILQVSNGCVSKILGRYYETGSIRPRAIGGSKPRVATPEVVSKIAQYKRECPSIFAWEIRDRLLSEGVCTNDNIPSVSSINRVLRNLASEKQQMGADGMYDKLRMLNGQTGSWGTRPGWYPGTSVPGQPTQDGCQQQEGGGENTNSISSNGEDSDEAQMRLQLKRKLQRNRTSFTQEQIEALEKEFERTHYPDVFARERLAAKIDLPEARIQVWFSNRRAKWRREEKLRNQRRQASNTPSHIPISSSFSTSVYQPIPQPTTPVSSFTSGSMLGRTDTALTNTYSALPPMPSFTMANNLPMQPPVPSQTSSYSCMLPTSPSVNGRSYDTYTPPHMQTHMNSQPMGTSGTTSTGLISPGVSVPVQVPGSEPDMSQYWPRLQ
Procedure, shortened: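 DMSO-referenced bidirectional fits of reporter mRNA fluorescence; HepG2 with transient cis-promoter MRTUs, 24 h post-dose, RT-PCR plus capillary electrophoresis detection.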

[11] = ATG_PXRE_CIS: Attagene CIS-FACTORIAL HepG2 Assay for human Pregnane X Receptor Element (PXRE) (AID 2282957); details: HepG2 Attagene CIS-FACTORIAL PXRE reporter, mRNA; actives raise or lower the signal
Procedure, shortened: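 Fluorescent capillary electrophoresis of amplified reporter cDNA gave the signal, collected 24 h after dosing HepG2 cells that held transfected cis-element reporter constructs.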

[12] = ATG_PPRE_CIS: Attagene CIS-FACTORIAL HepG2 Assay for human Peroxisome Proliferator-activated Response Element (PPRE) (AID 2282958); details: HepG2 PPRE cis-element reporter, Attagene transcription factor profiling; actives raise or lower the signal
Procedure, shortened: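 HepG2, transient MRTU transfection (cis promoter elements, endogenous TFs). 24 h dosing. RNA → oligo(dT) RT → PCR → 6-FAM primer extension → HpaI digest → CE. Bidirectional fit vs DMSO.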

[13] = ATG_RORE_CIS: Attagene CIS-FACTORIAL HepG2 Assay for human RAR-related Orphan Receptor Element (RORE) (AID 2282959); details: HepG2 Attagene cis-factorial RORE reporter, mRNA; actives raise or lower the signal
Procedure, shortened: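 Transient MRTU transfection of human HepG2 liver cells (FuGene 6); 24 h compound exposure; TriZol RNA, oligo(dT) RT, PCR, FAM labeling, HpaI cut, CE fragment analysis. DMSO = negative control/baseline.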

[14] = ATG_Sox_CIS: Attagene CIS-FACTORIAL HepG2 Assay for human SRY-box transcription factor (SOX) (AID 2282960); details: HepG2 Attagene cis-factorial SOX reporter, mRNA; actives raise or lower the signal
Procedure, shortened: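 Endogenous factor activity in human liver HepG2 cells carrying transfected cis-regulated reporter units. RNA taken 24 h post-dose, reverse-transcribed, PCR-amplified and sized by capillary electrophoresis. Gain or loss of signal fitted relative to DMSO.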

[15] = molecular target: Transcription factor Sp1 (Homo sapiens) (UniProt P08047); test: ATG_Sp1_CIS: Attagene CIS-FACTORIAL HepG2 Assay for human Specificity Protein 1 (Sp1) (AID 2282961); details: HepG2 Sp1 cis-reporter transcription, actives raise or lower the signal
Chain of Transcription factor Sp1 (Homo sapiens) (P08047 whole entry, looked up): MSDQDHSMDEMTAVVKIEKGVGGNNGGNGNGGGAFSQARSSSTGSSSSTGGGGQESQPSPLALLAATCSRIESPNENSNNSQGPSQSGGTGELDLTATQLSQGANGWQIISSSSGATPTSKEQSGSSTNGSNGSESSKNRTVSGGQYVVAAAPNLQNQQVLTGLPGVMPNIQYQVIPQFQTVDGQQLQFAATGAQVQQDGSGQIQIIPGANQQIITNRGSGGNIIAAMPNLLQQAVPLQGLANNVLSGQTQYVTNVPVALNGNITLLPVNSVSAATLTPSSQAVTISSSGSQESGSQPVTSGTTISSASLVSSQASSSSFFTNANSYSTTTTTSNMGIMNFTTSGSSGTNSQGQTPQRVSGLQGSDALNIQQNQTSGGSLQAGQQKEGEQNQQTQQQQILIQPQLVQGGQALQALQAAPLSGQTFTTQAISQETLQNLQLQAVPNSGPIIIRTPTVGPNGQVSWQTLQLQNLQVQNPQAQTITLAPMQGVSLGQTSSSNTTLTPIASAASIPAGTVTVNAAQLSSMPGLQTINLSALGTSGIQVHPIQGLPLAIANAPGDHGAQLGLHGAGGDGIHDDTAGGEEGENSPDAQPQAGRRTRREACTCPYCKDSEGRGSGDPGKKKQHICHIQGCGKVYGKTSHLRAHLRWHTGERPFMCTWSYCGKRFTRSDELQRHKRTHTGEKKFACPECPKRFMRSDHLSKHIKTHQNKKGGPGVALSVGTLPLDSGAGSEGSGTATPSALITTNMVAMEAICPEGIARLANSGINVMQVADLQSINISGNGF
Procedure, shortened: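 Transient MRTU-transfected HepG2, 24 h compound exposure. Total RNA → oligo(dT) RT → PCR of reporter → 6-FAM primer extension → HpaI digest → CE. Endpoint fitted both directions vs DMSO.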

[16] = ATG_SREBP_CIS: Attagene CIS-FACTORIAL HepG2 Assay for human Sterol Regulatory Element Binding (SREBP) (AID 2282962); details: HepG2 Attagene cis-factorial SREBP reporter, mRNA; actives raise or lower the signal
Procedure, shortened: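 In this cis-format assay, HepG2 liver cells express reporters controlled by promoter elements responsive to native transcription factors. Exposure lasts 24 h; reporter mRNA fluorescence from capillary electrophoresis gives the signal, fitted bidirectionally against DMSO.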

[17] = molecular target: Signal transducer and activator of transcription 3 (Homo sapiens) (UniProt P40763); test: ATG_STAT3_CIS: Attagene CIS-FACTORIAL HepG2 Assay for human Signal Transducer and Activator of Transcription 3 (STAT3) (AID 2282963); details: HepG2, Attagene cis-factorial STAT3 reporter transcription; actives raise or lower the signal
Chain of Signal transducer and activator of transcription 3 (Homo sapiens) (P40763 whole entry, looked up, the tested form may be a part): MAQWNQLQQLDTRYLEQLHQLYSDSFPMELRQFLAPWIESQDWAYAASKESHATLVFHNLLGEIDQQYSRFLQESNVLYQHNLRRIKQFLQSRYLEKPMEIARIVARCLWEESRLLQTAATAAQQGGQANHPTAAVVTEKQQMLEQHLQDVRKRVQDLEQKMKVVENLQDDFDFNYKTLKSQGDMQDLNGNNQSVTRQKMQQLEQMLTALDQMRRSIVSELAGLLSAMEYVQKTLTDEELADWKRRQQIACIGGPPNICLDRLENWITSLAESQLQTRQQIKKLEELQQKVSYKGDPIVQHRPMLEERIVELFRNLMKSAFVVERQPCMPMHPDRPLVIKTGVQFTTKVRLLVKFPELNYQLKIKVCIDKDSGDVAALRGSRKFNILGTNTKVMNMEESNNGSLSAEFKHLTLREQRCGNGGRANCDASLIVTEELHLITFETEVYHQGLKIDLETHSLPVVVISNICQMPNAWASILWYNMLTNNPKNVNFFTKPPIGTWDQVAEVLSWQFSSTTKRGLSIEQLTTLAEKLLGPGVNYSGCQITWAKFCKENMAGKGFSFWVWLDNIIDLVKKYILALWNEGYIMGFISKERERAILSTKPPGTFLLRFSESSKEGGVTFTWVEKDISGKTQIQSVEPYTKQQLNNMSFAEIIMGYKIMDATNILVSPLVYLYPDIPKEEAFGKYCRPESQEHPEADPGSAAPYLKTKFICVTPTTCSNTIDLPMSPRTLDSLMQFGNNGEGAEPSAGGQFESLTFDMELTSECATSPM
Procedure, shortened: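 Readout: fluorescent reporter mRNA fragments resolved by capillary electrophoresis. Setup: HepG2 transfected with MRTUs reporting endogenous transcription-factor activity, dosed 24 h. Gain or loss of signal fitted bidirectionally against DMSO control.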

[18] = ATG_TA_CIS: Attagene CIS-FACTORIAL HepG2 Assay for human TA Basal Promoter (AID 2282964); details: HepG2 Attagene CIS-factorial TA basal promoter reporter; actives raise or lower the signal
Procedure, shortened: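 Steps: transfect HepG2 with MRTUs; dose 24 h; isolate RNA, DNase-treat, reverse-transcribe; PCR and FAM-label reporter cDNA; digest with HpaI 2h at 37 C; run capillary electrophoresis. Activity fitted both directions against DMSO.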

[19] = ATG_PBREM_CIS: Attagene CIS-FACTORIAL HepG2 Assay for human Phenobarbital-responsive Enhancer Module (PBREM) (AID 2282955); details: HepG2 PBREM cis-reporter, Attagene multiplexed transcription; actives raise or lower the signal
Procedure, shortened: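 Endogenous transcription factors in human liver HepG2 cells drive a PBREM cis-element reporter, whose transcript level after 24 h treatment is quantified by RT-PCR with capillary electrophoresis; activity fitted in both directions against DMSO.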

CCOCC(C)O (configuration not stated)
outcome [1]: inactive
outcome [2]: inactive
outcome [3]: inactive
outcome [4]: inactive
outcome [5]: inactive
outcome [6]: inactive
outcome [7]: inactive
outcome [8]: inactive
outcome [9]: inactive
outcome [10]: inactive
AC50 [11]: 45.3 µM (active)
outcome [12]: inactive
outcome [13]: inactive
outcome [14]: inactive
outcome [15]: inactive
outcome [16]: inactive
outcome [17]: inactive
outcome [18]: inactive

CC1(C)CC(N)CC(C)(CN)C1 (configuration not stated)
outcome [1]: inactive
outcome [2]: inactive
outcome [3]: inactive
outcome [4]: inactive
outcome [5]: inactive
outcome [6]: inactive
outcome [7]: inactive
outcome [8]: inactive
outcome [9]: inactive
outcome [10]: inactive
outcome [11]: inactive
outcome [12]: inactive
outcome [13]: inactive
outcome [14]: inactive
outcome [15]: inactive
outcome [16]: inactive
outcome [17]: inactive
outcome [18]: inactive

N=C1N=C(N)c2ccccc21
outcome [1]: inactive
outcome [2]: inactive
AC50 [3]: 74.1 µM (active)
outcome [4]: inactive
outcome [5]: inactive
outcome [6]: inactive
outcome [7]: inactive
outcome [8]: inactive
AC50 [9]: 74.5 µM (active)
outcome [19]: inactive
outcome [10]: inactive
outcome [11]: inactive
outcome [13]: inactive
outcome [14]: inactive
outcome [15]: inactive
outcome [17]: inactive
outcome [18]: inactive

CCCO[Si](OCCC)(OCCC)OCCC
outcome [1]: inactive
outcome [2]: inactive
outcome [3]: inactive
outcome [4]: inactive
outcome [5]: inactive
outcome [6]: inactive
outcome [7]: inactive
outcome [8]: inactive
outcome [9]: inactive
outcome [19]: inactive
outcome [10]: inactive
outcome [11]: inactive
outcome [13]: inactive
outcome [14]: inactive
outcome [15]: inactive
outcome [16]: inactive
outcome [18]: inactive

CCCCCCC(C)O (configuration not stated)
outcome [1]: inactive
outcome [2]: inactive
outcome [3]: inactive
outcome [4]: inactive
outcome [5]: inactive
outcome [6]: inactive
outcome [7]: inactive
outcome [8]: inactive
outcome [9]: inactive
outcome [10]: inactive
outcome [11]: inactive
outcome [12]: inactive
outcome [13]: inactive
outcome [14]: inactive
outcome [15]: inactive
outcome [16]: inactive
outcome [17]: inactive
outcome [18]: inactive

CC(C)Cc1ccccc1
outcome [1]: inactive
outcome [2]: inactive
outcome [3]: inactive
outcome [4]: inactive
outcome [5]: inactive
outcome [6]: inactive
outcome [7]: inactive
outcome [8]: inactive
outcome [9]: inactive
outcome [10]: inactive
outcome [11]: inactive
outcome [12]: inactive
outcome [13]: inactive
outcome [15]: inactive
outcome [16]: inactive
outcome [17]: inactive
outcome [18]: inactive

[Na+]
outcome [1]: inactive
outcome [2]: inactive
outcome [3]: inactive
outcome [4]: inactive
outcome [5]: inactive
outcome [6]: inactive
outcome [7]: inactive
outcome [8]: inactive
outcome [9]: inactive
outcome [19]: inactive
outcome [10]: inactive
outcome [11]: inactive
outcome [14]: inactive
outcome [15]: inactive
outcome [16]: inactive
outcome [18]: inactive

CCCCCCCCOC(=O)c1ccc(O)cc1
outcome [1]: inactive
outcome [2]: inactive
outcome [3]: inactive
outcome [4]: inactive
outcome [5]: inactive
outcome [6]: inactive
outcome [7]: inactive
outcome [8]: inactive
outcome [9]: inactive
outcome [19]: inactive
outcome [10]: inactive
AC50 [11]: 13.4 µM (active)
outcome [14]: inactive
outcome [15]: inactive
outcome [17]: inactive
outcome [18]: inactive
